Test results published in PubChem BioAssay AID504847 (National Center for Advancing Translational Sciences (NCATS), 2011).
The campaign covered roughly 400,000 compounds. About 3,700 (0.93%) were called active. Roughly 3% stayed inconclusive and do not appear here. The sample holds actives, similar compounds and a random draw of the others, so the mix is not that of the screen. A number with no mark means an inactive call. Calls come from the whole dose curve; as a rule, active = well fitted inhibition curve with a large enough effect; inconclusive = small, poorly fitted or top-dose-only effect, or another doubt; inactive = no such curve, though single readings can be large or run the other way. Where a SMILES comes first, the peptide text is derived from it. Side-chain parts run from the residue outwards. [ ]: non-standard residue; d: D form. The star is where a group is joined. X1 = CCC(C)C(N)C1=NC(C(=O)*)CS1; Orn = NCCC[CH](N)C(=O)O
% is set by controls: 0 for no effect and ±100 for the full control effect; potency is the fitted concentration of half-maximal effect.

These compounds were tested against Vitamin D3 receptor (Homo sapiens) (UniProt P11473) (assay: Inhibitors of the vitamin D receptor (VDR): qHTS). Settings: VDR-SRC2-3 peptide fluorescence polarization, 2 h; max response, negative = inhibition: active compounds read low.
Sequence of Vitamin D3 receptor (Homo sapiens) (P11473 whole entry, looked up): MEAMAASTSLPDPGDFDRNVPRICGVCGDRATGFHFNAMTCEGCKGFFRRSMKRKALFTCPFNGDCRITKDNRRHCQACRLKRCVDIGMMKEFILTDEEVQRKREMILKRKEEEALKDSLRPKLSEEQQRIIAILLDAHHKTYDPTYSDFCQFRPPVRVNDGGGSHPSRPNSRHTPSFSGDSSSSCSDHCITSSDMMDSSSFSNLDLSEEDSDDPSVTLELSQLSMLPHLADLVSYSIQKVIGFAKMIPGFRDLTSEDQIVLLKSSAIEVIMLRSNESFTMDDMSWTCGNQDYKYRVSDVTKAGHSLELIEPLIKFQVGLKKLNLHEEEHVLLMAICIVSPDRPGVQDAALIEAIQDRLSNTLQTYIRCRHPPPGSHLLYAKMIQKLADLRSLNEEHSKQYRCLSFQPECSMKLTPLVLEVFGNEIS
Method in brief: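 VDR–SRC2-3 interaction, FP format. Cmpds 23 nl via pintool, brief spin, 2 h ambient incubation.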
Work on `CCOc1ccc(N(CC)C(=O)c2cc3c(=O)oc4ccccc4c3s2)cc1` yielded a max response, negative = inhibition of -18%. `COc1ccc(OC)c(NC(=O)C2CCN(S(=O)(=O)c3ccc(C)cc3)CC2)c1` gave a max response, negative = inhibition of 29.3%. With `Cc1cc(C)c(-c2n[nH]c3c2C(c2ccccc2F)N(CCO)C3=O)c(O)c1` (stereo not drawn) the max response, negative = inhibition was 7.23%. In the case of `Cc1ccc(NC(=O)C2CCN(S(=O)(=O)c3cc(-c4noc(C)n4)ccc3C)CC2)c(C)c1`, the max response, negative = inhibition is reported as 14.7%. `CCC(C)C(N)C1=NC(C(=O)NC(CC(C)C)C(=O)NC(CCC(=O)O)C(=O)NC(C(=O)NCCCCC2NC(=O)C(CC(N)=O)NC(=O)C(CC(=O)O)NC(=O)C(Cc3cnc[nH]3)NC(=O)C(Cc3ccccc3)NC(=O)C(C(C)CC)NC(=O)C(CCCN)NC2=O)C(C)CC)CS1` (stereo not drawn) (cyclo(DNK([Ile-Glu-Leu-X1])[Orn]IFH); configuration not given here) was tested, and the max response, negative = inhibition was -26.4%. Compound `FCOC(C(F)(F)F)C(F)(F)F` has a max response, negative = inhibition of 1.95%. Work on `O=C(NCCCc1ccccc1)c1ccc2c(c1)sc1nc(-c3ccc(F)cc3)cn12` yielded a max response, negative = inhibition of 9.26%. In the case of `COc1ccc(Br)cc1C1C2C=CCC(C)C2C(=O)N1Cc1ccccc1` (stereo not drawn), the max response, negative = inhibition is reported as -6.47%. In the case of `O=C(O)[C@@H](S)[C@H](S)C(=O)O`, the Potency is reported as 17.8 µM (active). `CCOC(=O)c1c(C)[nH]c(CCC(=O)Nc2ccc(OC)c(OC)c2)c1C` gave a max response, negative = inhibition of -6.79%. With `C=CCNC(=O)c1ccc2nc(-c3ccco3)c(-c3ccco3)nc2c1` the max response, negative = inhibition was -28.3%. `CCn1cc(CCC(=O)NCc2ccc(F)cc2)c2ccccc21` was tested, and the max response, negative = inhibition was -3.64%. With `Cc1ccc(CSCC2Nc3ccc(C(=O)N4CCN(c5ccc(F)cc5)CC4)cc3NC2=O)cc1` (stereo not drawn) the Potency was 79.4 µM (active). `CCc1ccc(NC(=O)C2CCCN2S(=O)(=O)c2ccc3nc(-c4ccccc4)[nH]c3c2)cc1` (stereo not drawn) showed a max response, negative = inhibition of 14.5%. `COc1cc(-c2cc3n(C)c(C)c(CCC(=O)Nc4ccc(F)cc4)c(=O)n3n2)cc(OC)c1OC` showed a max response, negative = inhibition of -2.64%. For `O=C(Cn1nc(CNc2ccc(Cl)cc2)[n+]2c1CCCCC2)c1ccc(Cl)cc1`, the Potency was 79.4 µM (active). `COc1ccc(OCCCn2c(C)nc3cc(C)c(C)cc32)cc1` gave a max response, negative = inhibition of 10%. For `Cc1cc(-c2ccc(C)c(S(=O)(=O)N3c4ccccc4CC3C)c2)on1` (stereo not drawn), the max response, negative = inhibition was 9.78%. `O=C1N=C(N2CCc3ccccc3C2)S/C1=C\c1ccc(O)cc1` was tested, and the max response, negative = inhibition was 17.3%. `CC(=O)NCC(O)c1ccc([N+](=O)[O-])cc1` (stereo not drawn) showed a max response, negative = inhibition of -16.9%. `O=C1/C(=C\c2ccc(O)cc2)CCC1CNc1ccc(Cl)cc1` (stereo not drawn) was tested, and the Potency was 79.4 µM (active). `CCOc1cccc(CC(=O)N2CCc3c([nH]c4ccccc34)C2c2ccc(OC)cc2)c1OCC` (stereo not drawn) showed a max response, negative = inhibition of 11.9%. In the case of `CCCCCCC1(C)NC(c2ccc3c(c2)OCO3)=CC(c2ccccc2O)N1` (stereo not drawn), the max response, negative = inhibition is reported as -18%. `CCOC(=O)c1ccc(NC(=O)c2c(NCc3cccs3)sc3c2CCCC3)cc1` gave a max response, negative = inhibition of -5.89%. `CCCCCCCCCc1ccc(OCCOCCOCCOCCOCCOCCOCCOCCOCCO)cc1` showed a max response, negative = inhibition of 1.96%. `CC(C)(C)c1ccc(C(=O)Nc2ccc3c(c2)CCCN3C(=O)c2cccs2)cc1` showed a max response, negative = inhibition of -1.02%. `Cc1nc2ccccn2c(=O)c1NC(=O)c1c(F)cccc1F` gave a max response, negative = inhibition of 13.4%. `CN1CCN(C(=O)c2ccc(-c3ccc(Br)cc3)o2)CC1` showed a max response, negative = inhibition of -9.02%. In the case of `CN(C)C(=O)N=NC(=O)N(C)C`, the Potency is reported as 20 µM (active). In the case of `O=C1C=C(c2ccc(Cl)cc2)C(=O)N1Nc1ccccc1`, the Potency is reported as 22.4 µM (active). With `Cc1ccccc1C1=N/C(=C/c2cccnc2)C(=O)O1` the Potency was 70.8 µM (active). In the case of `COCCNC(=O)Nc1ccc2nc(-c3ccco3)c(-c3ccco3)nc2c1`, the Potency is reported as 79.4 µM (active). With `CCOC(=O)C1C/C(=C\C(C)=O)c2cccc(C(F)(F)F)c2O1` (stereo not drawn) the max response, negative = inhibition was -3.65%. With `CCCCNC(=O)Cn1c(SCc2cccc(Cl)c2)nc2ccncc21` the max response, negative = inhibition was -15.1%. For `CC(=O)c1cccc(NC(=O)c2cc(C)nn2-c2ccccc2)c1`, the max response, negative = inhibition was -12.6%. Compound `Cc1cccc(N2CCN(C(=O)Cn3ncc4c5ccccc5n(C)c4c3=O)CC2C)c1` (stereo not drawn) has a max response, negative = inhibition of 4.17%. For `O=C(Nc1nc2ccc(F)cc2s1)c1nc(SCc2ccccc2F)ncc1Cl`, the max response, negative = inhibition was -2.57%. `O=C(O)c1ccc(CSc2nc3cccnc3n2Cc2cccc(F)c2)cc1` showed a max response, negative = inhibition of 9.37%. For `COc1cc(OC)cc(C(=O)NCCc2csc3nc(-c4ccccc4F)nn23)c1`, the max response, negative = inhibition was 1.56%. In the case of `O=C(Nc1ccc([N+](=O)[O-])cc1)OCCc1ccccn1`, the max response, negative = inhibition is reported as -15.4%. `CC(=O)/C(C)=N\O` was tested, and the max response, negative = inhibition was -2.4%. For `O=S(=O)(O)c1cc2onnc2c2ccccc12`, the Potency was 17.8 µM (active). For `Cc1ccc(O)c(NC(=O)CCS(=O)(=O)c2nc(-c3ccc4c(c3)OCO4)cc(C(F)(F)F)n2)c1`, the Potency was 50.1 µM (active).
